Out of some 400,000 compounds screened, about 2,100 (0.53%) were called active. Another 14% or so got no clear call; they are omitted. No rule for the calls is given here. What follows is part of a selection rich in actives, with near analogues and random picks from the rest.
molecular target: Ataxin-2 (Homo sapiens) (UniProt Q99700); assay: qHTS for Inhibitors of ATXN expression.; assay type: functional
Sequence (Q99700 whole entry): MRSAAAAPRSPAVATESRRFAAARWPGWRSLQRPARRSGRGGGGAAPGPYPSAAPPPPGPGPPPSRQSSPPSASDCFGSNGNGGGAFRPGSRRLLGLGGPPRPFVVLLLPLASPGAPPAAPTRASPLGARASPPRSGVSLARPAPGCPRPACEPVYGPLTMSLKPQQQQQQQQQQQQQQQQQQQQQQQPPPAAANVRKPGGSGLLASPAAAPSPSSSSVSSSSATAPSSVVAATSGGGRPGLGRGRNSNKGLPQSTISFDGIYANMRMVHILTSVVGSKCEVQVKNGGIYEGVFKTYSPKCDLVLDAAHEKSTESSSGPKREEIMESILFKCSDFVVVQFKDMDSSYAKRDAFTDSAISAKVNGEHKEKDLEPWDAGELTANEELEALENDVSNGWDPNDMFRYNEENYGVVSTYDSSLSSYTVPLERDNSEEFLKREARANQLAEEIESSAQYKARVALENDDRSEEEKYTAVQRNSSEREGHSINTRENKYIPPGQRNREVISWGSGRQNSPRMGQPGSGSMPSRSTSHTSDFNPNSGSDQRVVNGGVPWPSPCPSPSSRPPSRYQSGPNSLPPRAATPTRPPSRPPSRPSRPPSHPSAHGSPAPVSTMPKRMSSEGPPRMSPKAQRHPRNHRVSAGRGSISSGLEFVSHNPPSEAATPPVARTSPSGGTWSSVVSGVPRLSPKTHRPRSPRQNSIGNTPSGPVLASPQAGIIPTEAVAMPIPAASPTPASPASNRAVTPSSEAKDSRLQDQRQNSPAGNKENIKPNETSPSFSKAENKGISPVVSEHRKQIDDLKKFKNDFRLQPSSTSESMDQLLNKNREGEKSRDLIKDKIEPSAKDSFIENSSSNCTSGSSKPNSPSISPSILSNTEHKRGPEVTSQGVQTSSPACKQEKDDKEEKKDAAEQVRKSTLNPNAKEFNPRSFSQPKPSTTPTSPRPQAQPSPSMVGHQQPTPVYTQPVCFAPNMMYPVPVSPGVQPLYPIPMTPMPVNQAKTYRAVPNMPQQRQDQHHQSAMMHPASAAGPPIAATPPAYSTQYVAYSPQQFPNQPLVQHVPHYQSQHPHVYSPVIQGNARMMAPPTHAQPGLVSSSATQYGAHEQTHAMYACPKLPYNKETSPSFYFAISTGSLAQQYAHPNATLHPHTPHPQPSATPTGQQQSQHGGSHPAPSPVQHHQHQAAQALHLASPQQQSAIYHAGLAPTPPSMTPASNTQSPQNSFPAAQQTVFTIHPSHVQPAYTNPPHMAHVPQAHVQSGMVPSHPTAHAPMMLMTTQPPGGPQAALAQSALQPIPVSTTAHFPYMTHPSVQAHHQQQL

SMILES | Potency
CC(=O)c1sc(Nc2nc3cc4c(cc3s2)OCO4)nc1C | inactive
COc1ccc(N2C(=O)/C(=C\Nn3cnnc3)c3ccccc3C2=O)cc1 | inactive
COc1cc(C2CC(c3cccs3)=NN2C(=O)CCl)ccc1OC(F)F (stereo not drawn) | 39.8 µM (active)
COc1cc(NC(=O)c2cc(Cl)ccc2Cl)ccc1NC(=O)c1cc2ccccc2o1 | 22.4 µM (active)
COCCCNC(=O)/C(C#N)=C/c1c(N2CCN(C)CC2)nc2ccccn2c1=O | inactive
COC(=O)C1=C(C)N(c2ccc(OC)cc2)C(C)=C(C(=O)OC)C1c1ccccc1 | inactive
CC(C)Oc1ccc(C(CCNCc2ccc(O)cc2)c2ccccc2)cc1 (stereo not drawn) | 39.8 µM (active)
CC(=O)Nc1sc(/C(C#N)=C/c2ccc(Cl)c(Cl)c2)nc1-c1ccc(C)cc1 | inactive
CCCCCn1c(=O)[nH]c2cc(C(=O)NCCCN3CCCCC3C)ccc2c1=O (stereo not drawn) | inactive
O=C(O)c1cc(-c2ccc(/C=C3/SC(=S)N(Cc4ccccc4)C3=O)o2)ccc1Cl | inactive
COc1ccc(OCC(O)Cn2c(=N)n(Cc3ccccc3)c3ccccc32)cc1 (stereo not drawn) | 35.5 µM (active)
O=[N+]([O-])c1c(Nc2ccc(O)cc2)cc(Cl)c2nonc12 | 2.24 µM (active)
Cc1cc(NCCCOC(C)C)n2c(nc3ccccc32)c1C#N | inactive
Cc1nccc2cc3[nH]c4ccccc4c3cc12 | inactive
O=C1c2ccccc2C(Nc2ccc(Cl)cn2)N1c1cccnc1 (stereo not drawn) | inactive
Oc1cc(-c2nc3ccccc3s2)cc2c1OCCN(Cc1cccn1-c1ccccn1)C2 | 31.6 µM (active)
Cc1nonc1CC(=O)N1CCCC(C(=O)c2ccc(Cl)cc2)C1 (stereo not drawn) | inactive

SMILES | Potency
Nc1c(C(=O)NCc2ccco2)c2nc3ccccc3nc2n1CCc1ccc(F)cc1 | inactive
O=c1c2ccccc2oc2cc(NCCCn3ccnc3)ccc12 | inactive
COc1ccc(Cn2cc(C(=O)c3ccc(C)cc3)c(=O)c3cc(OC)c(OC)cc32)cc1 | 11.2 µM (active)
COc1cc(O)ccc1-c1nc2cc(C)ccn2c1Nc1ccccc1C | 35.5 µM (active)
Cc1c(Cc2ccccc2)c(=O)oc2c(CN(C)C)c(O)c(Cl)cc12 | inactive
CCn1c([N+](=O)[O-])nc2c1c(=O)[nH]c(=O)n2C | 22.4 µM (active)
COc1cc(/C=C(\C#N)c2ccccn2)ccc1OCc1ccccc1 | inactive
Fc1ccc(-n2c(S)nnc2-c2ccc3ccccc3n2)cc1Cl | inactive
O=C(CN1C(=O)NC2(CCCC2)C1=O)NNC(=O)c1ccccc1F | inactive
CN(C)S(=O)(=O)c1ccc(Cl)c(NC(=O)COC(=O)CNS(=O)(=O)c2c(F)cccc2F)c1 | inactive
Cc1cc2oc3cc(NCCC4CCCN4C)ccc3c(=O)c2cc1C (stereo not drawn) | inactive
Cc1ccsc1C(=O)OCC(=O)Nc1cccc(F)c1 | inactive
CC/C(=N\Nc1ccc([N+](=O)[O-])cc1[N+](=O)[O-])c1ccc(O)cc1 | 8.91 µM (active)
COCC(C)n1c(SCc2cc(=O)n3cc(C)ccc3n2)nc2ccccc2c1=O (stereo not drawn) | inactive
CCCC(=O)NCCc1nc2cc([N+](=O)[O-])ccc2n1C | inactive
COC(=O)c1cc2c(=O)n3ccccc3nc2n(Cc2cccnc2)c1=N | inactive
